This passage reports AC50 and outcome results from PubChem BioAssay (EPA / NIEHS).

The source made the active and inactive calls. Rule for the calls: active = hit-call score of the fitted dose curve at least 0.9, where 1 is the maximum; inactive = score below 0.9.

Experiment [1] in a line: CEETOX_H295R_OHPROG: CeeTox H295R High-throughput Steroidogenesis Assay for OH-Progesterone (OHPROG) (AID 2283435).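 For AC50: human adrenal H295R cells primed 48 h with 10 µM forskolin; 17alpha-hydroxyprogesterone secreted into medium measured by HPLC-MS/MS.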 The conditions noted are these: actives raise or lower the signal. A digest of the protocol: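 Secreted 17alpha-hydroxyprogesterone is read by tandem MS from media of forskolin-primed H295R cells dosed with chemical for 48 h. Activity is fitted in both directions against DMSO baseline; cytotoxic concentrations are re-tested diluted.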

A short description of experiment [2]: CEETOX_H295R_CORTISOL: CeeTox H295R High-throughput Steroidogenesis Assay for Cortisol (AID 2283438).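 Note: cortisol secreted into medium quantified by LC-MS/MS.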 The conditions noted are these: actives raise or lower the signal. A digest of the protocol: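 Human adrenocortical H295R cells (passage ≤10) received test chemicals for 48 h after forskolin priming. Secreted cortisol was measured by LC-MS/MS.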
Experiment [3] is described as follows: CEETOX_H295R_DOC: CeeTox H295R High-throughput Steroidogenesis Assay for DOC (AID 2283439). Conditions: actives raise or lower the signal. A digest of the protocol:
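Secreted DOC was quantified from H295R media by HPLC-MS/MS after 48 h chemical exposure following 48 h forskolin (10 uM) prestimulation. Values were fitted in both directions relative to DMSO, the negative control and baseline.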

The nature of experiment [4]: CEETOX_H295R_ESTRADIOL: CeeTox H295R High-throughput Steroidogenesis Assay for Estradiol (AID 2283440).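 Note: estradiol secreted into medium quantified by LC-MS/MS after dansyl derivatisation.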 Conditions: actives raise or lower the signal. A digest of the protocol:
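H295R cells pre-stimulated 48 h with 10 uM forskolin, then exposed 48 h to chemical in 0.1% DMSO. Medium estradiol quantified by MTBE extraction, dansyl derivatisation and HPLC-MS/MS; bidirectional fit versus DMSO; MTT viability required >/=70%.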

The nature of experiment [5]: CEETOX_H295R_ESTRONE: CeeTox H295R High-throughput Steroidogenesis Assay for Estrone (AID 2283441).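 Note: estrone secreted into medium measured by LC-MS/MS after dansyl derivatization.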 The conditions noted are these: actives raise or lower the signal. A digest of the protocol:
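H295R cells; 48 h forskolin (10 uM) prestimulation; 48 h compound exposure, 0.1% DMSO final. Medium estrone: MTBE extraction, dansyl derivatization, HPLC-MS/MS. Bidirectional fit vs DMSO.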

The nature of experiment [6]: CEETOX_H295R_PROG: CeeTox H295R High-throughput Steroidogenesis Assay for Progesterone (PROG) (AID 2283442).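 For AC50: human H295R adrenal cells primed with 10 µM forskolin before dosing.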 The conditions noted are these: actives raise or lower the signal. A digest of the protocol:
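H295R adrenal cells prestimulated 48 h with 10 uM forskolin, then exposed 48 h to test chemical in 0.1% DMSO. Progesterone in medium quantified by HPLC-MS/MS after MTBE extraction; viability checked by MTT in same wells.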

Read-out in experiment [7]: Tumor necrosis factor receptor superfamily member 6 (Homo sapiens) (UniProt P25445)
The experiment in a line: LTEA_HepaRG_FAS: Life Technologies and Expression Analysis (LTEA) Assay for Fas cell surface death receptor (FAS) using HepaRG (AID 2283447). Conditions: mRNA level, 48 h; actives raise or lower the signal. A digest of the protocol:
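Differentiated human HepaRG cells, pre-cultured 48 h, were exposed in duplicate for 48 h to 8-point half-log concentrations (top 100 uM, 0.5% DMSO) in serum-free induction medium; FAS mRNA measured by qRT-PCR, normalized to ACTB/GAPDH/POLR2A, bidirectional fit versus DMSO.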

Read-out in experiment [8]: Cyclin D2 (CCND2), CCND2 (gene 894)
Kind of experiment: LTEA_HepaRG_CCND2: Life Technologies and Expression Analysis (LTEA) Assay for Cyclin D2 (CCND2) using HepaRG (AID 2283449).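 Note: CCND2 transcript measured by TaqMan qRT-PCR and normalised to three housekeeping genes.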 The conditions noted are these: mRNA level, 48 h; actives raise or lower the signal. A digest of the protocol:
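Differentiated human HepaRG cells were exposed for 48 h in serum-free induction medium to eight half-log concentrations topping at 100 uM (0.5% DMSO vehicle). CCND2 mRNA was quantified by TaqMan qRT-PCR, normalised to ACTB, GAPDH and POLR2A, and fitted bidirectionally against DMSO.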

Read-out in experiment [9]: Cyclin Dependent Kinase Inhibitor 1A (CDKN1A), CDKN1A (gene 1026)
Kind of experiment: LTEA_HepaRG_CDKN1A: Life Technologies and Expression Analysis (LTEA) Assay for Cyclin Dependent Kinase Inhibitor 1A (CDKN1A) using HepaRG (AID 2283450). The conditions noted are these: mRNA level, 48 h; actives raise or lower the signal. A digest of the protocol:
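Differentiated HepaRG cells in serum-free induction medium, exposed 48 h in duplicate to eight half-log concentrations up to 100 uM in 0.5% DMSO. mRNA measured by TaqMan qRT-PCR, normalized to ACTB, GAPDH, POLR2A; bidirectional fit versus DMSO.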

Read-out in experiment [10]: Cyclin D1 (CCND1), CCND1 (gene 595)
Kind of experiment: LTEA_HepaRG_CCND1: Life Technologies and Expression Analysis (LTEA) Assay for Cyclin D1 (CCND1) using HepaRG (AID 2283451). The conditions noted are these: mRNA level, 48 h; actives raise or lower the signal. A digest of the protocol: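 Differentiated HepaRG cells exposed 48 h in serum-free induction medium to eight half-log concentrations from 100 uM top, 0.5% DMSO, duplicates. CCND1 mRNA measured by Fluidigm TaqMan qRT-PCR, normalised to ACTB, GAPDH, POLR2A; bidirectional fit.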

Read-out in experiment [11]: catalase (CAT), CAT (gene 847)
Kind of experiment: LTEA_HepaRG_CAT: Life Technologies and Expression Analysis (LTEA) Assay for catalase (CAT) using HepaRG (AID 2283452). Conditions: mRNA level, 48 h; actives raise or lower the signal. A digest of the protocol:
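Differentiated HepaRG cells in serum-free induction medium were dosed 48 h in duplicate, eight half-log concentrations from 100 uM in 0.5% DMSO. Transcript measured by TaqMan qRT-PCR, normalised to ACTB/GAPDH/POLR2A, fitted bidirectionally against DMSO.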

Read-out in experiment [12]: flavin-containing dimethylaniline monooxygenases 3 (FMO3), FMO3 (gene 2328)
Kind of experiment: LTEA_HepaRG_FMO3: Life Technologies and Expression Analysis (LTEA) Assay for flavin-containing dimethylaniline monooxygenases 3 (FMO3) using HepaRG (AID 2283453). The conditions noted are these: mRNA level, 48 h; actives raise or lower the signal. A digest of the protocol: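 HepaRG, 48 h exposure, 8-pt half-log series from 100 uM, 0.5% DMSO vehicle, duplicates; FMO3 transcript by Fluidigm TaqMan qRT-PCR, housekeeping-normalized; gain/loss fit vs DMSO.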

Read-out in experiment [13]: Forkhead box O1 (FOXO1), FOXO1 (gene 2308)
The experiment in a line: LTEA_HepaRG_FOXO1: Life Technologies and Expression Analysis (LTEA) Assay for Forkhead box O1 (FOXO1) using HepaRG (AID 2283456). The conditions noted are these: mRNA level, 48 h; actives raise or lower the signal. A digest of the protocol:
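Differentiated human HepaRG cells in serum-free induction medium were exposed in duplicate for 48 h to eight half-log concentrations (top 100 uM, 0.5% DMSO). FOXO1 mRNA was measured by TaqMan qRT-PCR, normalised to ACTB, GAPDH and POLR2A, and fitted bidirectionally against DMSO.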

Read-out in experiment [14]: growth arrest and DNA damage 45 (GADD45A), GADD45A (gene 1647)
Kind of experiment: LTEA_HepaRG_GADD45A: Life Technologies and Expression Analysis (LTEA) Assay for growth arrest and DNA damage 45 (GADD45A) using HepaRG (AID 2283458). The conditions noted are these: mRNA level, 48 h; actives raise or lower the signal. A digest of the protocol: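 Human HepaRG liver cells are treated in duplicate for 48 h with chemicals in 0.5% DMSO, highest concentration 100 uM. Expression is read by qRT-PCR and analyzed in both directions against vehicle.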

Read-out in experiment [15]: Forkhead box O3 (FOXO3), FOXO3 (gene 2309)
Kind of experiment: LTEA_HepaRG_FOXO3: Life Technologies and Expression Analysis (LTEA) Assay for Forkhead box O3 (FOXO3) using HepaRG (AID 2283459). The conditions noted are these: mRNA level, 48 h; actives raise or lower the signal. A digest of the protocol: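 Differentiated human HepaRG cells in serum-free induction medium were exposed in duplicate for 48 h to eight half-log concentrations up to 100 uM in 0.5% DMSO. FOXO3 mRNA was quantified by qRT-PCR, normalized to ACTB, GAPDH and POLR2A, with bidirectional fitting versus DMSO.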

Read-out in experiment [16]: Fatty acid synthase (Homo sapiens) (UniProt P49327)
Kind of experiment: LTEA_HepaRG_FASN: Life Technologies and Expression Analysis (LTEA) Assay for Fatty Acid Synthase (FASN) using HepaRG (AID 2283448). Conditions: mRNA level, 48 h; actives raise or lower the signal. A digest of the protocol: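 Transcript-level assay: HepaRG liver cells are treated for 48 h across an eight-point range topping at 100 uM, and FASN mRNA, normalized to three housekeeping genes, is compared with DMSO controls in both directions.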

Read-out in experiment [17]: CFLAR gene, CFLAR (gene 8837)
The experiment in a line: LTEA_HepaRG_CFLAR: Life Technologies and Expression Analysis (LTEA) Assay for CFLAR gene using HepaRG (AID 2283455). Conditions: mRNA level, 48 h; actives raise or lower the signal. A digest of the protocol:
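HepaRG cells were plated for 48 h, switched to serum-free induction medium, then exposed in duplicate for 48 h to 8 concentrations (top 100 uM, half-log steps, 0.5% DMSO). CFLAR mRNA was measured by qRT-PCR, normalized to ACTB, GAPDH and POLR2A.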

Chain of Fatty acid synthase (Homo sapiens) (P49327 whole entry, looked up): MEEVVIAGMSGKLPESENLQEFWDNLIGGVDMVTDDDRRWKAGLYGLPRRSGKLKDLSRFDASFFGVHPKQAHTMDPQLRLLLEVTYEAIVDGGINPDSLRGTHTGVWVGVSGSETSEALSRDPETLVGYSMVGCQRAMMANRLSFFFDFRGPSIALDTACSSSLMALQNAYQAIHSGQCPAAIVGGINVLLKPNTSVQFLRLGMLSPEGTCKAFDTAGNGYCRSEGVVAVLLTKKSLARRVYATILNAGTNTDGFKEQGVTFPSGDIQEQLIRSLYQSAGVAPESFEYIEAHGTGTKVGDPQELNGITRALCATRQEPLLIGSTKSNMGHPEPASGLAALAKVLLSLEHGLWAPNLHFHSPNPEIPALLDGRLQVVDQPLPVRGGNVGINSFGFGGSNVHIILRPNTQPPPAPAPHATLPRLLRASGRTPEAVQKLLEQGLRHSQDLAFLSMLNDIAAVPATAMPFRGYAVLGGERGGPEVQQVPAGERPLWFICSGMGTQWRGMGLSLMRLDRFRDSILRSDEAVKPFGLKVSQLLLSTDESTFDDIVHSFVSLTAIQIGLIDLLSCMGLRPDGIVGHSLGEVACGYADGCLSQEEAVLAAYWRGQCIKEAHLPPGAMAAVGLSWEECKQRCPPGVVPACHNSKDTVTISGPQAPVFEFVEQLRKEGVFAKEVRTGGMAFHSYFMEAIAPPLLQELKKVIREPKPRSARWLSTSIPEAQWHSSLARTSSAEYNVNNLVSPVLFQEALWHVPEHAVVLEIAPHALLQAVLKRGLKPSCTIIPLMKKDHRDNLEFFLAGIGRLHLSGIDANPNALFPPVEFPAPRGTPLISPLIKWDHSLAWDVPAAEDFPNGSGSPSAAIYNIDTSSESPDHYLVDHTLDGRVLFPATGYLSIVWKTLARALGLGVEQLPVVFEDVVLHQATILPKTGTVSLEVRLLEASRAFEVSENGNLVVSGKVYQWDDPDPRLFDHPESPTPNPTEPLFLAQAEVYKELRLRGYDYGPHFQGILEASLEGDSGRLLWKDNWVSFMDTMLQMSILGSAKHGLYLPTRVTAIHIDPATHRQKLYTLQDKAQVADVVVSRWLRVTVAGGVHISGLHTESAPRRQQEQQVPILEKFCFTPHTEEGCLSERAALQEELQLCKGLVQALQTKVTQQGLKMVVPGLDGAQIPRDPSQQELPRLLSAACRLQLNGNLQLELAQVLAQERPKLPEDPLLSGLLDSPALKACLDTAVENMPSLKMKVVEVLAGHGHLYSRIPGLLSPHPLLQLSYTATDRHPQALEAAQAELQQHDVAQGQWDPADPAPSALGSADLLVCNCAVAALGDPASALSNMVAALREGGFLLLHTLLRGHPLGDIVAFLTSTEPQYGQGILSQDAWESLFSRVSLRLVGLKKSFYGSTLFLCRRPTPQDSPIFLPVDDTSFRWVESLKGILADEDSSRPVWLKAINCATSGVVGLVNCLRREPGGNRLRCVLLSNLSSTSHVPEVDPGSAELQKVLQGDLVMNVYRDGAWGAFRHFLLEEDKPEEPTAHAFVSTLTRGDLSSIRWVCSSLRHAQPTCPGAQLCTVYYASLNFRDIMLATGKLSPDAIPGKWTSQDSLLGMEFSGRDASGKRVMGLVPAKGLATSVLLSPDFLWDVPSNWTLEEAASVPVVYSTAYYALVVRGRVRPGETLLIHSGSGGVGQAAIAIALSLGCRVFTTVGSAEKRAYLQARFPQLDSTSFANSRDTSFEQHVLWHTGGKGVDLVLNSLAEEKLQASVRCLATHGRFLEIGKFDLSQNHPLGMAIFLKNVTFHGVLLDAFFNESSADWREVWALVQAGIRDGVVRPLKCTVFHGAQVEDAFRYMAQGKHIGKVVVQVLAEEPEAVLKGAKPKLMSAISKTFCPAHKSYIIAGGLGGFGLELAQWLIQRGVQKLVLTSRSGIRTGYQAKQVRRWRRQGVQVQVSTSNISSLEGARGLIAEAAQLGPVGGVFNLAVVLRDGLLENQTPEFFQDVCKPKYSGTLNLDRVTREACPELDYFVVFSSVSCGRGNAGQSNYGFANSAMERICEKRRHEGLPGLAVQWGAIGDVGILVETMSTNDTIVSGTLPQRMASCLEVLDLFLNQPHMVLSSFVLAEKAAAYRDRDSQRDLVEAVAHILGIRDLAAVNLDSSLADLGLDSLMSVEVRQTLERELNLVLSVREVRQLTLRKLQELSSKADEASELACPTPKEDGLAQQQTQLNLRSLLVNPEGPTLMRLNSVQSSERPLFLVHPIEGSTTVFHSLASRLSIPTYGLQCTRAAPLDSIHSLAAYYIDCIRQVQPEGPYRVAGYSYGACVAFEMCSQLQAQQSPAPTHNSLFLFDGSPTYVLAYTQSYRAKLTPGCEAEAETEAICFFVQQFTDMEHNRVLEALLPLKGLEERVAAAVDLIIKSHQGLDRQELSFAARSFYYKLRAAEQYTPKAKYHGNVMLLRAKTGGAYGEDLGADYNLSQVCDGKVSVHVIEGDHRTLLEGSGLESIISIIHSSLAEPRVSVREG

Consider `CCC(C)(C)c1ccc(O)cc1`, for which the AC50 in experiment [1] is 15.5 µM (active); in [3], 21.9 µM (active). Moreover, the compound was called inactive in experiment [2], in experiment [4], in experiment [5], in experiment [6], in experiment [7] and in experiment [8]. Moreover, the compound was classed as inactive in experiment [9], in experiment [10], in experiment [11], in experiment [12], in [13] and in [14]. Further, in experiment [15], the call was inactive.
As for `O=S(=O)(c1ccc(O)cc1)c1ccc(O)cc1`, the AC50 was 0.82 µM (active) in experiment [1]; 28.4 µM (active) in experiment [2]; 3.31 µM (active) in [3]; 18.3 µM (active) in experiment [4]; 1.32 µM (active) in [6]. Moreover, the compound was called inactive in experiment [5].
As for `Nc1cc2c3c(c1)C(c1ccccc1)=N[C@@H](NC(=O)c1cccnc1)C(=O)N3CC2`, the half-maximal activity concentration (AC50) is 4.41 µM (active) in experiment [1], 76.8 µM (active) in experiment [2], 33.8 µM (active) in [3] and 3.44 µM (active) in [6]. Further, the compound was called inactive in experiment [4], in [5], in [7], in experiment [16], in experiment [8] and in experiment [9]. Also, the compound was classed as inactive in experiment [10], in experiment [11], in [12], in [17], in experiment [13] and in experiment [14]. Moreover, the compound was called inactive in experiment [15].
Take `CC(C)Nc1ccc(Nc2ccccc2)cc1`: the call in experiment [1], in experiment [2], in experiment [3], in [4], in [5] and in experiment [6] was inactive.
`O=S1(=O)OCC2C(CO1)C1(Cl)C(Cl)=C(Cl)C2(Cl)C1(Cl)Cl` (stereo not given): the AC50 is 10 µM (active) in experiment [1], 9.67 µM (active) in experiment [2], 7.77 µM (active) in experiment [3] and 1.03 µM (active) in experiment [6]. In addition, the call in experiment [4] and in experiment [5] was inactive.

Broadly, the AC50 is the concentration giving half of the maximal activity seen.
